# Experimental data taken from the supplement of paper PMC6555819.
# What was measured:
# Assay in all cases: PBM binding z-score (relative to random genomic background probes); higher = stronger binding; sequences stand for … in GC…GCGATTGACAGCGTAGAATGAAGG
# [1] = system: PPARg:RXRa DBDmut IVT, anti-RXR (DBD mutation: RXRa K156A/R161A, NR concentration 270 nM, RXRa partner concentration 90 nM)
# Summary of the method: (§1)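 The probes on custom Agilent 4×180K protein-binding microarrays were double-stranded, with 34-nt variable regions bearing direct-repeat seeds, single-nucleotide variants, half-site ablations and random human genomic background sequences. Incubation lasted 1 h with ligand-free nuclear receptor dimers in PBS pH 7.4, 2% milk, 0.02% Triton X-100, 1 mM DTT, 0.2 mg/mL BSA and 0.4 mg/ml salmon testes DNA. Antibodies against each partner (one per run) detected bound dimers, and fluorescence scans were regression-normalized. Binding z-scores take the random background probes as reference.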
# [2] = system: PPARg:RXRa IVT, anti-PPARg (NR concentration 270 nM, RXRa partner concentration 90 nM)
# Summary of the method: as §1
# [3] = system: PPARg DBDmut:RXRa IVT, anti-PPARg (DBD mutation: PPARg1 K132A/R137A, NR concentration 270 nM, RXRa partner concentration 90 nM)
# Summary of the method: as §1
# [4] = system: PPARg DBDmut IVT, anti-PPARg (DBD mutation: PPARg1 K132A/R137A, NR concentration 270 nM)
# Summary of the method: as §1
# [5] = system: PPARg homodimer (NR concentration 180 nM)
# Summary of the method: as §1
# [6] = system: PXR:RXRa (NR concentration 270 nM, RXRa partner concentration 90 nM)
# Summary of the method: as §1
# [7] = system: PXR homodimer (NR concentration 270 nM)
# Summary of the method: as §1
# [8] = system: RARa:RXR (NR concentration 270 nM, RXRa partner concentration 90 nM)
# Summary of the method: as §1
# [9] = system: RARa homodimer (NR concentration 270 nM)
# Summary of the method: as §1
# [10] = system: RARb:RXRa (NR concentration 270 nM, RXRa partner concentration 90 nM)
# Summary of the method: as §1
# [11] = system: RARb homodimer (NR concentration 270 nM)
# Summary of the method: as §1
# [12] = system: RARg:RXRa (NR concentration 270 nM, RXRa partner concentration 90 nM)
# Summary of the method: as §1
# [13] = system: RARg homodimer (NR concentration 270 nM)
# Summary of the method: as §1
# [14] = system: RXRa DBDmut IVT, anti-RXR (DBD mutation: RXRa K156A/R161A, NR concentration 90 nM)
# Summary of the method: as §1
# [15] = system: RXRa homodimer (NR concentration 180 nM)
# Summary of the method: as §1
# [16] = system: THRa:RXRa (NR concentration 90 nM, RXRa partner concentration 90 nM)
# Summary of the method: as §1
# [17] = system: THRa homodimer (NR concentration 90 nM)
# Summary of the method: as §1
# [18] = system: VDR homodimer (NR concentration 270 nM)
# Summary of the method: as §1
Sequence,PBM binding z-score [1],PBM binding z-score [2],PBM binding z-score [3],PBM binding z-score [4],PBM binding z-score [5],PBM binding z-score [6],PBM binding z-score [7],PBM binding z-score [8],PBM binding z-score [9],PBM binding z-score [10],PBM binding z-score [11],PBM binding z-score [12],PBM binding z-score [13],PBM binding z-score [14],PBM binding z-score [15],PBM binding z-score [16],PBM binding z-score [17],PBM binding z-score [18]
ACTAGCAGGCCAAGTTTTGGTCACTCAAACAAAG,0.635,0.635,-0.425,-0.348,-0.321,-0.259,-0.809,0.113,-0.612,0.742,0.74,0.448,0.546,-0.286,-0.0235,0.0291,-0.326,-0.447
GCTGCTAGGTCACCTGATGGTCAGCTAAAGCTCG,4.7,4.09,0.447,0.446,1.57,1.2,-0.963,2.67,-0.925,3.86,3.33,4.88,5.27,1.18,2.64,3,1.57,-0.0693
GCTATTAGCTGAAAGGGCAACCGAATGATTCTCG,0.31,0.298,-0.309,-0.672,0.621,0.34,-0.258,0.809,-0.61,1.76,1.53,0.817,0.974,0.616,0.703,0.363,-0.714,-0.0197
ACTCCGAGGACAAAGGTCAGAGCTACGCCAGTGA,1.44,4.05,0.71,-0.0719,6.93,4.53,0.63,5.82,2.61,4.58,4.47,6.28,5.92,1.97,6.11,4.27,2.29,1.67
CCTCGGAGGACCGAAGGTCAGAGCTGTCCGCTTT,-0.463,-0.175,-1.41,-1.98,0.693,1.16,-0.615,1.55,-0.211,2.2,2.65,2.03,2.2,-0.585,1.54,1.62,-0.389,0.161
CCTTACGGTTCACGAGGTTATAGCACGACGAGCG,0.19,0.535,0.19,0.414,1.45,3.2,1.29,3.8,1.36,1.99,2,2.73,1.5,3.15,4.01,2.8,1.26,3.82
AATACAGGGTCATCGTAGTCCAGAGTACGCACAG,2.79,5.02,1.99,2.18,2.87,5.53,1.22,5.21,0.827,4.73,3.56,5.76,4.86,3.42,6.39,4.18,1.83,4.22
CCTTACGGGTCACGAGGTTTTAGCACGACGAGCG,4.32,5.48,0.0926,0.246,2.12,3.85,-0.106,4.95,0.695,4.54,3.71,5.63,5.4,1.57,6.87,3.12,0.658,1.4
CCTTCCGGGTCACTCCAGGTTATAGCATCGGAGT,3.76,4.8,0.383,-0.795,1.88,4.83,0.335,3.65,0.518,3.77,3.42,4.34,3.95,1.2,4.33,5.19,2.37,1.77
AGAATGAGGTTATCAAAGATCAGGGAAACGCTTG,2.98,2.51,1.56,0.266,0.544,1.25,0.0151,1.6,0.154,1.33,0.294,1.47,1.24,1.49,2.28,2.58,0.571,0.495
ACTATAAGTTGACTTAGGGCAACCGATACGACGC,-0.174,0.419,0.924,0.648,0.0162,0.385,0.624,0.604,0.56,1.2,1.03,1,1.11,0.718,0.692,2.4,0.322,0.647
ACTAGCAGGCCAAGTTTGGGTCACTCCAACAAAG,0.7,1.34,-0.265,-0.469,0.235,0.603,-0.498,1.4,-0.0686,1.74,2.33,2.23,1.55,0.0144,0.704,2.47,1.05,0.157
AGTCACAGTTCAGGACGAGGTAACGTAAAGCACG,-0.095,0.996,0.513,0.376,0.443,1.13,0.45,1.52,0.51,2.08,1.66,2.48,1.95,1.31,1.28,3.34,1.84,0.905
TCGAGTAGGTTACCAATGTGGCATTCAGCTTTCT,3.64,2.82,-0.0688,-0.478,-0.26,0.165,-0.485,0.147,-1.11,0.736,-0.0137,0.035,0.256,0.471,0.375,0.00485,-0.499,-0.622
TCTGCTAGGTCAAAGATGGTCAGCTAATCTGCTA,4.67,3.96,0.246,0.394,0.4,1.59,-0.802,2.44,-0.95,3.83,3.04,3.65,4.3,1.31,2.65,3.05,0.196,-0.234
TCTATTAGTTGATTAGGGCAACCGGAACAGCGGA,2.14,1.3,0.694,0.839,1.02,0.35,0.534,0.296,0.818,1.06,0.786,0.516,0.529,1.16,0.673,0.816,0.261,0.547

Sequence,PBM binding z-score [1],PBM binding z-score [2],PBM binding z-score [3],PBM binding z-score [4],PBM binding z-score [5],PBM binding z-score [6],PBM binding z-score [7],PBM binding z-score [8],PBM binding z-score [9],PBM binding z-score [10],PBM binding z-score [11],PBM binding z-score [12],PBM binding z-score [13],PBM binding z-score [14],PBM binding z-score [15],PBM binding z-score [16],PBM binding z-score [17],PBM binding z-score [18]
TAGCCTAGGTCAGATCGGGCCAATATACGCTATA,0.525,1.37,-0.296,-0.715,0.782,2.21,-0.489,1.9,-0.0136,2.94,2.28,2.9,3.4,-0.355,1.51,4.32,0.165,-0.261
TGAATGAGGTCATAAGATCAGGGAACGTTGCAAA,4.55,5.82,2.51,1.96,1.71,4.37,0.734,5.17,0.421,4.55,3.34,5.65,5,3.74,5.88,3.85,2.43,3.77
CGTCCAAGGTCAGCTGGTCAGTGAAAGCGACGTG,2.4,2.17,0.5,-0.832,2.63,2.67,-0.135,3.24,1.47,4.79,3.87,5.3,6.1,2.64,3.99,3.46,1.76,0.478
CCTTACGGGTCACTGACAGGTTATAGAATTTGGA,3.42,3.6,1.19,0.387,2.22,3.68,0.414,4.32,1.29,3.93,3.22,5.81,4.95,1.92,5.1,3.02,0.45,0.936
GCATTTAGGTAATACAAGGTGAAAGTCCGATTGT,3.13,2.5,1.39,0.568,0.826,0.319,0.3,0.911,0.039,0.715,1.06,0.319,0.48,0.617,0.375,3.89,1.59,0.0936
CCTTACGGGTCACTCCAGGTTATAGCATCGGAGT,2.98,3.86,-0.0737,-0.285,1.64,4.79,0.216,3.49,0.27,3.6,3.23,4.39,4.35,1.5,4.36,4.89,0.826,1.69
AGTGAAAGTTCACTAGGTAACGTAAGATTCAGCT,2.6,4.86,1.41,0.57,2.04,3.61,2,3.07,0.607,4.44,3.4,4.46,5.32,3.84,3.77,1.96,-0.00547,3.15
AGTCAAAGTTAACTAGGTAACGTAAGATTCAGCT,3.88,4.72,1,1.26,0.27,-0.0411,-0.0667,0.226,0.167,0.61,-0.331,0.302,0.566,-0.266,0.258,0.564,-0.252,-0.183
CCTTACTGGTCACTCCAGGTTATAGCATCGGAGT,0.949,1.07,0.287,0.23,0.774,0.989,0.586,0.883,1.05,1.53,1.42,0.885,1.32,0.271,0.519,3.26,1.03,0.805
TCTTGTAGATCAAAGGTTCAGAAAGCCGAAGCCT,1.88,1.55,0.156,0.203,0.638,0.73,-0.103,1.13,-0.254,0.898,0.917,0.795,0.335,1.32,1.29,0.166,-0.308,1.5
TCATATAGGGAAATGCTAGGTGAAAGTCCGATCT,2.89,1.33,1.18,0.79,0.712,0.607,0.552,0.746,0.849,0.226,0.336,0.235,0.101,1.66,0.678,0.846,0.365,0.19
CCCAGCAGGCCAATCTGGGTCACTCAAGGCTTGA,3.08,4.97,-0.484,-1.45,0.339,1.31,-0.346,1.46,-0.731,1.63,2.53,1.29,1.5,-0.496,0.923,3.73,0.49,-0.172
ATCGAAAGGTCGACGAGGGGAGTATACACCGTTT,0.481,1.64,1.34,0.0319,1.49,2.39,0.488,3.37,0.328,3.74,2.53,4.16,4.01,1.29,4.27,2.18,-0.0563,0.446
ACTAGTTGGTCAGCTGACGTCACACACAATTCGG,0.857,0.972,0.728,0.709,0.152,0.163,-0.648,0.0415,0.251,0.952,0.958,0.549,0.913,0.433,0.459,0.178,0.155,-0.472
CGTCCAAGGTCAGAGAGTTCAGTGAATGCCGAGT,2.97,2.07,-0.209,-1.29,2.85,6.75,14.2,4.08,1.32,4.78,4.39,5.25,6.4,3.78,4.59,3.62,2,7.94
